# According to PubChem BioAssay:
# Calls of active or inactive are those of the source.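 Rule for the calls, unless noted: active = inhibition above 20% together with a positive visual image hit; inconclusive = visual image hit but inhibition not above 20%; inactive = no visual image hit.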
# Experiments:
# [1] = inhibitors of TNFa-induced NFkB p65 translocation, primary screen, imaging, HUVEC, MLSMR starter and 10KST1 sets (AID 438); conditions: HUVEC TNFa-induced p65 nuclear translocation; cell count: measured here: nuclei count (cytotoxicity indicator), at 2.08 µM; inhibition: at 2 µM, stronger effect = higher value, 0% TNFa-plus-vehicle, 100% no-TNFa wells;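 note: compound added about 3h40 before a 20 min TNFalpha stimulation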;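 for inhibition: signal is the nuclear over cytoplasmic p65 intensity ratio per well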
# [2] = inhibitors of mutant huntingtin aggregation, primary screen, imaging, exon1htt(103Q)mCFP cells, high-content imaging (AID 483;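 active = visual image review flags a hit and inhibition of aggregation exceeds 20%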;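 note: compound exposure lasted 3 days before fixation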;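 for nuclei count: percent of the per-plate median nuclei count of sample wells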); conditions: exon1htt(103Q)mCFP cell line, aggregate imaging, at 2 µM; inhibition of aggregation: stronger effect = higher value; nuclei count: measured here: cell count, toxicity
# [3] = inhibitors of E-selectin induction by TNFa, primary screen, imaging, HUVEC, immunofluorescence, MLSMR starter and 10KST1 sets (AID 487;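 active = visually confirmed hit in the image check and inhibition above 20%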;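 for inhibition: signal is fraction of cell area covered by stained E-selectin grains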;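 for nuclei count: 100% = median nuclei count of all wells on the same plate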); conditions: HUVEC TNFalpha-induced E-selectin immunofluorescence imaging, at 2 µM; inhibition: stronger effect = higher value; nuclei count: measured here: cell number, toxicity
# [4] = target: Voltage-gated potassium channel subunit beta-2 (Rattus norvegicus) (UniProt P62483); test: KvBeta enzyme negative modulators, primary screen, biochemical, NADPH fluorescence (AID 622;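 active = fluorescence slope higher than the sample average by over 3 SD, cut at about -0.22 in these data, passing the limit was not always enough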;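 note: slope of raw intensity against log time taken from 70 to 1610 s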); conditions: recombinant KvBeta, 4-cyanobenzaldehyde reduction, at 10 µM, stronger effect = higher value
# [5] = target: Voltage-gated potassium channel subunit beta-2 (Rattus norvegicus) (UniProt P62483); test: KvBeta positive modulators, primary screen, biochemical, NADPH fluorescence (AID 623;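 active = NADPH fluorescence slope more negative than the mean of all samples by about 3 SD, 99.7% confidence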;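 note: fluorescence intensity change per second fitted from 20 to 320 s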); conditions: Recombinant KvBeta, NADPH fluorescence decrease slope, 10 min; at 10 µM; stronger effect = lower value
# [6] = target: Alpha-2C adrenergic receptor (Homo sapiens) (UniProt P18825); test: modulators of alpha2C/GIRK thallium flux, primary screen, cell-based, HEK293 alpha2C/GIRK1/2 (AID 624;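 active = fluorescence slope after compound addition differing from the mean of all screened samples at 99.7% confidence, in either direction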;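 note: slope of fluorescence ratio to pre-addition baseline per second over 15 to 24 s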); conditions: thallium flux BTC fluorescence, at 10 µM, actives lie on both sides
# [7] = inhibitors of Sendai virus-induced IRF3 signaling, primary screen, TLR/RLR signaling modifier project, cell-based, Sendai virus stimulus, luciferase, 10K MLSCN set (AID 602276;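 active = inhibition at or above 50% at 10 µM; inactive = inhibition below 50%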;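 note: firefly luciferase from ISG56 promoter only with Renilla not read in this screen; 0% = Sendai virus plus DMSO and 100% = medium plus DMSO without virus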); conditions: HEK293 RL24 IRF3 luciferase reporter, at 10 µM, stronger effect = higher value
# [8] = inhibitors of poly I:C-induced TLR3 signaling, primary screen, cell-based, poly I:C stimulus, luciferase, 10K MLSCN set (AID 602277;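 active = inhibition of the reporter signal at or above 50%; inactive = inhibition below 50%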); conditions: HEK293-TLR3 RL24 IRF3 luciferase reporter, at 10 µM, stronger effect = higher value
# Alpha-2C adrenergic receptor (Homo sapiens), sequence (P18825 whole entry, looked up): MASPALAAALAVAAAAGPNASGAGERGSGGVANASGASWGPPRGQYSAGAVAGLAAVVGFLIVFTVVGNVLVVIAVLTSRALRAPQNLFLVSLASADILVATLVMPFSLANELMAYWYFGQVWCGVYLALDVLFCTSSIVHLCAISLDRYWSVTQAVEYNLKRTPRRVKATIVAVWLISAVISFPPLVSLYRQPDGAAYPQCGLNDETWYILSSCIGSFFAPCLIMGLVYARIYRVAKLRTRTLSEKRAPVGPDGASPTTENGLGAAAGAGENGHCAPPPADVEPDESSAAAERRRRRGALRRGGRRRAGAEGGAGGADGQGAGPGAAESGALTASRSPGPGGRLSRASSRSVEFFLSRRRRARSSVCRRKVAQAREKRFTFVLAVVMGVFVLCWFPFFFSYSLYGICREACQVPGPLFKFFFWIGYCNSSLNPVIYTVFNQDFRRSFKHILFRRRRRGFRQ
# Voltage-gated potassium channel subunit beta-2 (Rattus norvegicus), sequence (P62483 whole entry, looked up): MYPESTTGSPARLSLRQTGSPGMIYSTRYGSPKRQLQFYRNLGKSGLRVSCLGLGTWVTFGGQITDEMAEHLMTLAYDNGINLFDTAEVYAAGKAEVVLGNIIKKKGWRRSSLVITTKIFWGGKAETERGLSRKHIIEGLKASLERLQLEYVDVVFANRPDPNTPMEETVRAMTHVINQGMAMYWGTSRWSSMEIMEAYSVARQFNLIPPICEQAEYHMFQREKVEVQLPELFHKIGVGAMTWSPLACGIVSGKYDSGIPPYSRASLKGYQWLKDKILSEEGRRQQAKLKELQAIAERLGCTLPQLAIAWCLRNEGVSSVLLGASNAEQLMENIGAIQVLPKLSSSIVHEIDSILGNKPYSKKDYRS
Structure (SMILES),cell count [1],inhibition [1],inhibition of aggregation [2],nuclei count [2],inhibition [3],nuclei count [3],fluorescence slope [4],NADPH fluorescence slope [5],slope [6],inhibition [7],inhibition [8]
Nc1nc(NCc2ccco2)nn1-c1ccccc1,335,-14.2% (inactive),-22.2% (inactive),112%,5.3% (inactive),93.7%,-0.402 (inactive),-8.1e-05 (inactive),0.00567 (inactive),7.08% (inactive),-10.7% (inactive)
CCC(=O)Nc1c(C#N)c2nc3ccccc3nc2n1-c1ccccc1C,311,-1.9% (inactive),11.4% (inactive),83.9%,-20.8% (inactive),95.9%,-0.0512 (inactive),7.8e-06 (inactive),0.00349 (inactive),12.6% (inactive),21.8% (inactive)
O=c1[nH]c(N2CCCCC2)nc2c1CCCC2,581,0.9% (inactive),5.9% (inactive),107%,9.4% (inactive),102%,-0.265 (inactive),-2.4e-05 (inactive),0.00576 (inactive),17% (inactive),12.8% (inactive)
Cn1c(C(=O)NCCCN2CCCCCC2)cc2c(=O)n(C)c3ccccc3c21,653,5.5% (inactive),-31.5% (inactive),76.6%,-33.1% (inactive),101%,-0.639 (inactive),-4.1e-06 (inactive),0.00675 (inactive),72.2% (active),79% (active)
O=C(NC1=NCCS1)NC12CC3CC(CC(C3)C1)C2,357,-3.3% (inactive),6.6% (inactive),96.6%,-52.9% (inactive),101%,-0.598 (inactive),-3.4e-05 (inactive),0.00362 (inactive),-1.24% (inactive),12.2% (inactive)
CCn1c(SCC(=O)Nc2cc(NC(C)=O)ccc2OC)nnc1-c1ccccn1,630,6.5% (inactive),3.4% (inactive),89.9%,51.6% (inactive),92.7%,-0.541 (inactive),1.5e-05 (inactive),0.00559 (inactive),10.3% (inactive),8.37% (inactive)
Cc1ccccc1NC(=O)NCCCN1CCN(C2CCCCC2)CC1,411,-1.8% (inactive),8.9% (inactive),81.8%,-119% (inactive),108%,-0.61 (inactive),2.5e-06 (inactive),0.00551 (inactive),3.03% (inactive),13% (inactive)
Cc1ccc2[nH]c(=O)c(-c3noc(-c4ccncc4)n3)cc2c1,474,-9.1% (inactive),-82.1% (inactive),65%,-51% (inactive),93.8%,-0.31 (inactive),-6e-05 (inactive),0.0054 (inactive),8.49% (inactive),12.4% (inactive)
CCOC(=O)c1c(C)[nH]c(C)c1C(=O)COc1ccc(NC(=O)c2ccco2)cc1,426,-10.7% (inactive),8.3% (inactive),102%,-423% (inactive),144%,-0.646 (inactive),1.7e-05 (inactive),0.00505 (inactive),14.6% (inactive),20.5% (inactive)
O=C(C1CCC(CNc2c(N3CCCCC3)c(=O)c2=O)CC1)N1CCc2ccccc2C1 (stereo not drawn),557,8.9% (inactive),-6.5% (inactive),95.1%,44% (inactive),97.9%,-0.51 (inactive),-1.9e-05 (inactive),0.00576 (inactive),8.75% (inactive),33.5% (inactive)
COc1ccc(S(=O)(=O)Nc2ccc(F)c(F)c2)cc1Cl,723,8.5% (inactive),5.1% (inactive),102%,-8.3% (inactive),98.5%,-0.496 (inactive),-1.9e-05 (inactive),0.0057 (inactive),8.01% (inactive),31.5% (inactive)
c1ccc2c(c1)CNc1ccccc1C2,526,-11.2% (inactive),30.2% (inactive),83.2%,-30% (inactive),86.7%,-0.517 (inactive),2.1e-06 (inactive),0.00468 (inactive),7.99% (inactive),10.2% (inactive)
CC(C)CC(=O)Nc1ccccc1-c1nnn(CC(=O)N2CCOCC2)n1,739,-6.7% (inactive),1.9% (inactive),112%,25.9% (inactive),106%,-0.497 (inactive),-6.6e-05 (inactive),0.00487 (inactive),7.19% (inactive),13.9% (inactive)
CCn1cc(C(=O)NCCCOC)c(=O)c2cc(S(=O)(=O)N(C)C3CCCCC3)ccc21,559,-15.1% (inactive),18.2% (inactive),74.5%,-38.4% (inactive),100%,-0.678 (inactive),5.7e-06 (inactive),0.00665 (inactive),6.58% (inactive),28.2% (inactive)
Cc1ccc(S(=O)(=O)C2(C(=O)Nc3nccs3)CC2)cc1,584,6.5% (inactive),0% (inactive),95.6%,-69.3% (inactive),103%,-0.586 (inactive),-2.1e-05 (inactive),0.00637 (inactive),13% (inactive),32.7% (inactive)
Cc1ccc(C(c2sc3nc(C)nn3c2O)N2CC(C)OC(C)C2)cc1 (stereo not drawn),213,-3.9% (inactive),-30.3% (inactive),110%,-23.9% (inactive),108%,-0.44 (inactive),-5.9e-05 (inactive),0.00489 (inactive),16.3% (inactive),29.9% (inactive)
Nc1sccc1C(=O)c1ccc(Cl)cc1,403,0% (inactive),7.1% (inactive),92%,-146% (inactive),103%,-0.44 (inactive),-2.6e-05 (inactive),0.00277 (inactive),2.24% (inactive),0.658% (inactive)
CCc1ccccc1-n1c(SCC(=O)N2CCCC2)nnc1-c1ccccn1,484,2.5% (inactive),-5.8% (inactive),116%,-11.2% (inactive),104%,-0.524 (inactive),5e-05 (inactive),0.00548 (inactive),-2.19% (inactive),4.38% (inactive)
Cc1ccc(S(=O)(=O)NCCN2CCOCC2)cc1C,408,-14.3% (inactive),21.7% (inactive),92.2%,31.4% (inactive),86.3%,-0.611 (inactive),1.4e-07 (inactive),0.00599 (inactive),13.7% (inactive),26.5% (inactive)
Cc1[nH]nc(N=CC2=C(O)CC(C)(C)CC2=O)c1-c1ccccc1,551,-8.6% (inactive),-3.5% (inactive),85.2%,15.4% (inactive),95.3%,-0.344 (inactive),-2.3e-05 (inactive),0.00489 (inactive),-16.8% (inactive),13.8% (inactive)
N#CC1=C(N)Oc2cc(O)ccc2C1C1CCCCC1 (stereo not drawn),527,0.6% (inactive),18.3% (inactive),103%,-33.8% (inactive),85.8%,-0.443 (inactive),1.3e-05 (inactive),0.00336 (inactive),14.1% (inactive),25.6% (inactive)
c1ccc2c(c1)CC(N1CCCCC1)c1ccccc1N2 (stereo not drawn),631,-6.3% (inactive),10.2% (inactive),107%,-26.5% (inactive),83.5%,-0.41 (inactive),-0.000142 (inactive),0.00466 (inactive),10.1% (inactive),24.1% (inactive)
Cc1cccc(NC(=O)C2CCCN(C(=O)Nc3ccccc3)C2)c1C (stereo not drawn),599,-28.6% (inactive),-9.1% (inactive),87.8%,-9.2% (inactive),85.7%,-0.573 (inactive),4.6e-05 (inactive),0.00746 (inactive),4% (inactive),-12% (inactive)
CC1Cc2nc(SCC(=O)Nc3ccccc3F)n(C)c(=O)c2S1 (stereo not drawn),385,4.4% (inactive),-9.2% (inactive),98.4%,-15% (inactive),113%,-0.505 (inactive),-2.1e-05 (inactive),0.00529 (inactive),10.7% (inactive),3.28% (inactive)
O=C(CSc1nc2ncccc2[nH]1)Nc1ccc2c(c1)OCCO2,507,1.7% (inactive),10.1% (inactive),87.8%,-113% (inactive),177%,-0.509 (inactive),2.9e-05 (inactive),0.00643 (inactive),-4.29% (inactive),-22.7% (inactive)
Cc1nc(C)c(C(=O)C2=C(O)C(=O)N(CCN3CCOCC3)C2c2ccco2)s1 (stereo not drawn),244,-3.2% (inactive),0.6% (inactive),86.3%,-2.9% (inactive),104%,-0.388 (inactive),-2.3e-06 (inactive),0.00517 (inactive),11% (inactive),6.93% (inactive)
COCCOC(=O)/C=C1/NC(=O)CS1,669,5.3% (inactive),9.1% (inactive),100%,45.1% (inactive),98.3%,-0.606 (inactive),-1.8e-05 (inactive),0.00397 (inactive),15.1% (inactive),21.6% (inactive)
CCn1c(SCC(=O)c2ccc(C)cc2)nnc1-c1ccoc1C,446,-11.7% (inactive),3.7% (inactive),77.4%,-138% (inactive),119%,-0.329 (inactive),-6.6e-05 (inactive),0.00433 (inactive),-8.3% (inactive),-36.4% (inactive)
